PubChem BioAssay AID1672 (Johns Hopkins Ion Channel Center, 2009)
The campaign covered roughly 310,000 compounds. About 2,600 (0.84%) were called active. The sample holds actives, similar compounds and a random draw of the others, so the mix is not that of the screen. A number with no mark means an inactive call.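 Rule for the calls: active = fluorescence ratio B-score at or below minus 3 SD of library scores, with starting-brightness B-score within 2 SD (cut at about -4.2 in these data); inactive = the rest.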

target: Inward rectifier potassium channel 2 (Mus musculus) (UniProt P35561); assay: inhibitors of mouse Kir2.1 inward-rectifier potassium channel (AID 1672); details: HEK293-Kir2.1, FluxOR thallium flux fluorescence; at 10 µM; active compounds read low;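 note: channel flux triggered by added potassium and thallium sulfate stimulus; B-score of peak minus minimum fluorescence over baseline after thallium stimulus; more negative B-score means stronger Kir2.1 block with less thallium influx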
Sequence (P35561 whole entry, looked up): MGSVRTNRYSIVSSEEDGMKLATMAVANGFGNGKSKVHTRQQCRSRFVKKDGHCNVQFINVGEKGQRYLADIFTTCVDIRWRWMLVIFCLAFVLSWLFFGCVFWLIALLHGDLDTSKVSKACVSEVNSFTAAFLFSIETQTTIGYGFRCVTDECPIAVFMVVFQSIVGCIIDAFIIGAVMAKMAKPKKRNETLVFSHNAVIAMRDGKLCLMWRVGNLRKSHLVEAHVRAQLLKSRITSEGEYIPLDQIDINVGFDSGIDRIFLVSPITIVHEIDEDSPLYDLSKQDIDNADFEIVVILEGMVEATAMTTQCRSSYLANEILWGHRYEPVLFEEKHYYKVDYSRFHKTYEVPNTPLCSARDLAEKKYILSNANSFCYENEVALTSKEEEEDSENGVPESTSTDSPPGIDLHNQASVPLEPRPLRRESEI

SMILES	B-score
COc1ccccc1CNS(=O)(=O)c1ccc2c(c1)NC(=O)CS2	-3.14
COc1ccc(N2CCN(C(=O)COC(=O)c3cccc(S(=O)(=O)Nc4ccccc4OC)c3)CC2)cc1	0.61
CC(Nc1nc(N2CCCC2)nc2ccccc12)c1ccccc1 (stereo not drawn)	-4.56 (active)
CN1CCN(CCCCOc2ccccc2-c2ccccc2)CC1	-6.95 (active)
O=C(NCC(c1ccco1)N1CCc2ccccc21)c1cccc(F)c1 (stereo not drawn)	-0.73
Cc1cc(C)c(C)c(S(=O)(=O)Nc2cccnc2)c1C	-0.73
Cn1c(-c2ccco2)nc2cc3ccccc3cc21	0.04
O=C(NC(Nc1nc2ccc([N+](=O)[O-])cc2s1)(C(F)(F)F)C(F)(F)F)c1ccccc1	-10.5 (active)
COc1ccc(NC(=O)CN(C)C(=O)/C=C/c2cn(Cc3ccccc3)nc2-c2cccnc2)cc1	0.01
COc1ccc(-c2nn(-c3ccccc3)cc2/C=C2/SC(=S)N(CCCC(=O)O)C2=O)c(C)c1	0.15
CN(CC#CCC(c1ccccc1)c1ccccc1)C(C)(C)C	-5.14 (active)
Cc1sc2ncnc(N3CCC(C(=O)NNC(=O)c4ccc(F)cc4)CC3)c2c1C	0.05
O=C(Nc1ccccc1Cl)/C(Cl)=C(\Cl)S(=O)c1ccccc1 (stereo not drawn)	-14.3 (active)
CC1CN(C(=O)CCC(=O)NC2CCN(Cc3ccccc3)CC2)c2ccccc2O1 (stereo not drawn)	2.27
CN1c2ccccc2-c2nc3ccccc3n2C1c1ccco1 (stereo not drawn)	-4.99 (active)
COc1ccccc1C(=O)NC(CCSC)C(=O)N1CCN(C/C=C/c2ccccc2)CC1 (stereo not drawn)	-1.22
COc1cccc(CN(C)CC2CCCN(CCc3ccc(Cl)cc3)C2)c1OC (stereo not drawn)	-8.2 (active)
CCN(CC(=O)Nc1cc(Cl)ccc1C)C(=O)CSCc1ccc(C)cc1	-4.45 (active)
Brc1cnc2ccccc2c1N1CCCCC1	0.77
COc1cccc(-c2cccc(NC(=O)C3CCN(C4CCC4)CC3)c2)c1	-0.09
Cc1ccc(S(=O)(=O)CCC(=O)Nc2nnc(CC(C)C)s2)cc1	0.9
CCNC(=S)Nc1cccc(Cl)c1C	0.45
O=C(CSc1nc2ccccc2c(=O)n1CCCO)N1CCc2ccccc21	0.73
C=CCOc1cccc(C2C(C(=O)c3ccc(C)o3)=C(O)C(=O)N2c2nnc(C)s2)c1 (stereo not drawn)	-2.11
CCN(CC)CCOC(=O)c1ccc(NC(=O)CNC(=O)c2ccccc2)cc1	0.63

SMILES	B-score
CC1CCN(C(=O)c2ccc3c(c2)NC(=O)CN3)CC1	-1.15
COc1cc(C(=O)N(C)Cc2cccc(OC)c2OC)ccc1OCC(=O)Nc1cccc(C(F)(F)F)c1	1.36
COc1ccc(CNC(=O)Cc2ccc(-c3ccccc3)cc2)cc1OC	0.77
CCN(CC)c1ccc(S(=O)(=O)N2CCCCC2)cc1NC(=O)C1=COCCO1	1.68
C/C=C(/C)C(=O)OC1Cc2c(ccc3ccc(=O)oc23)OC1(C)C (stereo not drawn)	-6.49 (active)
CC(CN1CCCCC1)c1ccccc1 (stereo not drawn)	-0.88
c1ccc(Cc2ccc(OCCn3ccnc3)cc2)cc1	-1.84
COc1ccc(CCNC(=O)C(=O)NCC2CCCN2S(=O)(=O)c2cccs2)cc1OC (stereo not drawn)	-0.91
CCN(CC)C(=O)CN(c1cccc([N+](=O)[O-])c1)S(=O)(=O)c1ccccc1	1.08
CCOc1ccc(NS(=O)(=O)c2ccc(C(=O)NC3CCN(Cc4ccccc4)CC3)cc2)cc1	-0.37
COc1ccc(OC)c(NC(=S)N2CCc3ccccc3C2)c1	0.14
CC1CCCN(CCOCCOc2ccccc2-c2ccccc2)C1 (stereo not drawn)	-6.74 (active)
COc1ccc(F)cc1S(=O)(=O)NCC(c1ccc2c(c1)OCO2)N1CCN(C)CC1 (stereo not drawn)	-0.39
CCn1c(SC(C)C(=O)Nc2ccc(N3CCOCC3)cc2)nnc1-c1ccco1 (stereo not drawn)	-1.79
Cc1ccc2nc(C)c3c(c2c1)N(c1ccccc1)CC3	-13.2 (active)
OCCNc1nc2ccccc2n1-c1ncnc2sc3c(c12)CCC3	-8.97 (active)
O=C1CSC(c2ccccc2)N1c1nc(-c2ccc(Cl)cc2Cl)cs1 (stereo not drawn)	0.4
CCN(CC(=O)Nc1cccc(S(=O)(=O)N2CCCCC2)c1)Cc1ccccc1	-0.91
O=C(/C=C/c1ccc2c(c1)OCO2)NCc1ccc(F)cc1	-0.53
COc1cccc(NC(=O)CSc2nccn(-c3ccc4c(c3)OCCO4)c2=O)c1	-0.69
C=CCc1cc(S(=O)(=O)c2ccc(O)c(CC=C)c2)ccc1O	-6.7 (active)
COc1ccccc1CC(=O)NCCc1c[nH]c2ccccc12	-0.19
Cc1ccc(NC(=O)c2cnc(SCC(=O)NCC3CCCO3)n(C)c2=O)cc1 (stereo not drawn)	0.42
CCN(CC(=O)Nc1ccccc1C(F)(F)F)C(=O)CSCc1c(C)noc1C	-0.18
CCCCOC(=O)Cn1c(=O)n(CC(=O)OCCCC)c2cc(C)ccc21	-7 (active)

SMILES	B-score
Cc1ccc(C(C)C)cc1OCCN1CCCC1	-1.08
Cc1ccc(NC(=O)COc2coc(CN3CCc4ccccc4C3)cc2=O)cc1Cl	-0.37
COc1ccc(CCNc2cc(N3CCN(C(=O)c4ccccc4OC)CC3)ccc2[N+](=O)[O-])cc1OC	-0.2
CCOc1cc2ccccc2cc1C(=O)Nc1ccccn1	1.1
CC(=O)Nc1ccc(C(=O)Nc2cccc(S(=O)(=O)NC3=NCCC3)c2)cc1	-0.82
c1ccc(-c2ccccc2OCCN2CCCCC2)cc1	-1.64
COc1ccc2oc(C(=O)OCC(=O)N(CC(C)C)c3c(N)n(Cc4ccccc4)c(=O)[nH]c3=O)c(C)c2c1	0.5
Cc1ccc(-c2cc(C(=O)NC3CCN(Cc4ccccc4)CC3)c3ccccc3n2)cc1	0
CCCC(=O)C1CCN(Cc2ccccc2)CC1	-3.46
COc1ccc2c(c1)C(=O)Nc1cc(Cl)ccc1N2	0.62
CC(=O)c1cc(CN2CCC(C(=O)Nc3cccc(-c4cscn4)c3)CC2)cs1	-2.25
Cc1cc(OCC(=O)N(C)c2c(N)n(Cc3ccccc3)c(=O)[nH]c2=O)c(C(C)C)cc1Cl	-0.39
C[C@H](NC(=O)OC(C)(C)C)c1nnc(SCC(N)=O)o1	-0.34
COc1cccc(CNCc2ccc3c(c2)OCO3)c1	0.44
CCOC(=O)C(C)Sc1nnc(CSc2nc3nc(C)cc(C)n3n2)o1 (stereo not drawn)	0.45
COc1ccc(C(=O)Nc2ccccc2C(=O)N2CCN(c3ccccc3)CC2)cc1	0.29
CCn1c(Cc2cccs2)nnc1SCC(=O)c1ccc(C)cc1	-4.88 (active)
CC1CC(=O)Nc2ccccc2N1S(=O)(=O)c1cccs1 (stereo not drawn)	-0.1
O=C(Nc1ccc(OC(F)(F)F)cc1)c1ccc2c(c1)no[n+]2[O-]	0.38
CC(NC(=O)c1ccc(N2CCNCC2)c([N+](=O)[O-])c1)C12CC3CC(CC(C3)C1)C2 (stereo not drawn)	-8.06 (active)
CSc1nc2ccccc2c(=O)n1Cc1ccc(F)cc1	-0.15
Cc1nc2c(c(C)nn2-c2ccccc2)c(C)c1C	-0.74
O=C1c2ccccc2C(=O)c2c1cccc2N1CCN(C/C=C/c2ccccc2)CC1	1.06
O=C(/C=C/c1ccc(Cl)c([N+](=O)[O-])c1)c1cccnc1	-0.86
O=C1Nc2cc(C(=O)N3CCC(N4CCCCC4)CC3)ccc2S/C1=C\c1ccccc1	-5.53 (active)

SMILES	B-score
Fc1ccccc1Cn1cnc(NC(=S)NCCc2ccccc2)n1	1.75
CC(C)(C)Oc1ccccc1Nc1nc(NCCO)nc(N2CCCC2)n1	0.89
COc1ccccc1C(=O)N1CC2(C)CC1CC(C)(C)C2 (stereo not drawn)	-0.99
COc1ccccc1CN1CCN(C(c2ccccc2)c2ccccc2)CC1	-0.07
COc1ccc(C(C#N)(CC(=O)O)c2cnccn2)cc1OC (stereo not drawn)	-2.49
COc1ccc(C#Cc2c(-c3ccc(OC)cc3)oc3ccc(-c4ccc5c(c4)OCO5)cc23)cc1	0.43
O=C(O)[C@@H]1CCCN1c1ncnc2sc3c(c12)CCC3	0.12
O=C1[C@H]2[C@@H](c3ccc(F)cc3)N3C(=O)N(c4ccc(C(F)(F)F)cc4)C(=O)[C@@]3(Cc3ccccc3)[C@H]2C(=O)N1C1CCCCC1	-0.87
CN1CCN(C2Cc3ccc(Cl)cc3Sc3ccc(F)cc32)CC1 (stereo not drawn)	-1.17
COc1ccc(Nc2cc(Cl)ccc2C(=O)O)cn1	2.53
COc1ccc(NC(=O)C(=O)NCC(c2ccco2)N2CCc3ccccc3C2)cc1 (stereo not drawn)	1.13
Cc1ccc(Nc2c3c(nc4ccccc24)CCC3)cc1	-15.2 (active)
O=C(Oc1ccc(-c2nnco2)cc1)c1ccc(F)c(S(=O)(=O)N2CCOCC2)c1	0.69
COc1ccc(Cl)cc1NC(=O)CN(C)C(=O)c1cc(-c2cccs2)nn1-c1ccccc1	-0.85
c1ccc(CSc2nnc(-c3ccco3)n2Cc2ccccc2)cc1	-8.28 (active)
O=C(/C=C/c1ccc(Cl)cc1Cl)c1cccnc1	-4.49 (active)
Cc1cc2oc(=O)cc(CN3CCN(Cc4ccccc4)CC3)c2cc1C	-2.25
Cc1cc(C)cc(NC(=O)CSc2ccccc2)c1	0.12
COCCNCCOCCOc1cccc(OC)c1	-0.8
C(=C\c1ccccc1)/CSc1nnc(-c2cccnc2)n1Cc1ccco1	-6.26 (active)
O=S(=O)(O)Oc1c[nH]c2ccccc12	0.01
O=C(COc1coc(CN2CCN(c3ccccc3)CC2)cc1=O)N1CCc2ccccc21	0.28
CCn1c(SCC(=O)c2ccc3ccccc3c2)nnc1-c1cccs1	-2.71
